The text below walks through data of article PMC4336329 (PLoS ONE, 2015).

Screen size: about 310,000 compounds; about 14,000 (4.5%) showed an effect of 50% or more. The effect is printed as a negative number. Shown is part of a subset that was picked to be rich in strong results.
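Note: peak tail current of the secondary pulse compared with the same well before compound.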

For this assay, the target named is human ether-à-go-go-related gene (hERG) potassium channel (human, UniProt Q12809). The assay is described as follows: primary screen, population patch clamp on CHO cells stably expressing hERG; higher = less effect of the substance.
human ether-à-go-go-related gene (hERG) potassium channel, sequence (Q12809 whole entry, looked up): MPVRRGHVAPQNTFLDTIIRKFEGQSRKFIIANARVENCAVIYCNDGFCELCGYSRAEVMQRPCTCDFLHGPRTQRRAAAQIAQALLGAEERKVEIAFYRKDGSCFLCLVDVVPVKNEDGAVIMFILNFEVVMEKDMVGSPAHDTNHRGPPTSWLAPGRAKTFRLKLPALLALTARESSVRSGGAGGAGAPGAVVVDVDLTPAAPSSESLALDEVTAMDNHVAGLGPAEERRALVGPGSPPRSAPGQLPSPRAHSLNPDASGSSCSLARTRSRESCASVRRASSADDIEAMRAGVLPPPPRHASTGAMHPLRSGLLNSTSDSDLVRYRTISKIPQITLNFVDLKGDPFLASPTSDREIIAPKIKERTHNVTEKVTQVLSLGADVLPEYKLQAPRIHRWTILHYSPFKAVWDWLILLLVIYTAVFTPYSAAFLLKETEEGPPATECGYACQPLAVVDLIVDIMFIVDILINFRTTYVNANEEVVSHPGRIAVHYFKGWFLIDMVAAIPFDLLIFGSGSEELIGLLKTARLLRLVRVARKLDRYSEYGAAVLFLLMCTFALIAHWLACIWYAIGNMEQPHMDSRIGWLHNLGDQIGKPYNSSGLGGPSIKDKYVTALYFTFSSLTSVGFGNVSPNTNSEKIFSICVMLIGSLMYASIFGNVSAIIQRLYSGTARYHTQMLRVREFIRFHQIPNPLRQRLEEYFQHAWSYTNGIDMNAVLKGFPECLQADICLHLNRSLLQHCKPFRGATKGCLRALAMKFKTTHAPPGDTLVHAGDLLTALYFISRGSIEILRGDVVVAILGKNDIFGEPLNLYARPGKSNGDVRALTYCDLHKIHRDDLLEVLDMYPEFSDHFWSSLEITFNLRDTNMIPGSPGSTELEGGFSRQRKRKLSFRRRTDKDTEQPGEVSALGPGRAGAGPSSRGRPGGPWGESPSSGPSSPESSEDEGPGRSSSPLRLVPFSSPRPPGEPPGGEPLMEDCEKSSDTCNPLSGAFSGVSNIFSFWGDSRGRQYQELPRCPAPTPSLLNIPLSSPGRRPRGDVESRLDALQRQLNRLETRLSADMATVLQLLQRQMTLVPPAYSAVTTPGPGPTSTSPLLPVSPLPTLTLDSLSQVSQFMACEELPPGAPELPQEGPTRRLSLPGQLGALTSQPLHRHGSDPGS
As to `CN(C)CCNc1nc(S(=O)(=O)c2ccccc2)c(Cl)s1`, the “hERG current change (%, negative = inhibition) at 10uM” value is -56.2%.
Take `Cc1ccc(S(=O)(=O)N(C)C)cc1NC(=O)COC(=O)/C=C/c1ccc2c(c1)OCO2`: the “hERG current change (%, negative = inhibition) at 10uM” value is -9.63%.
`CNC(=S)N(CCc1c(C)[nH]c2ccc(OC)cc12)Cc1cccnc1`: the “hERG current change (%, negative = inhibition) at 10uM” value was 9.25%.
Consider `CC(C)C(=O)NNC(=O)c1csc(CS(=O)(=O)c2ccc(Cl)cc2)n1`, for which the “hERG current change (%, negative = inhibition) at 10uM” value was -1.62%.
In the case of `CCn1c(CSc2nc(C)cc(C)n2)nnc1SCC(=O)Nc1nc(-c2ccccc2)cs1`, the “hERG current change (%, negative = inhibition) at 10uM” value is reported as -9.09%.
Under `CCOc1ccc2nc(SCC(=O)NCc3ccco3)sc2c1` stands -29.8%; under `O=C(N/C(=C\c1cccs1)C(=O)N1CCCCCC1)c1ccccc1`, -32.3%.
Under `OCc1cn(-c2ccccc2)nc1-c1ccc2c(c1)OCCO2` stands 5.83%; under `CCOC(=O)C1(CC2CCCCO2)CCN(C(=O)Nc2ccc(SC)cc2)CC1` (centres unmarked), 2.65%.
The figure for `O=C(Cc1ccccc1[N+](=O)[O-])NC1CCN(Cc2ccccc2)CC1` is -1.68%; for `O=C(N/C(=C\c1ccc([N+](=O)[O-])cc1)C(=O)N1CCCCC1)c1ccco1` it is -70.3%; for `O=C(c1ccc(S(=O)(=O)N2CCOCC2)cc1)N(Cc1ccco1)Cc1cccs1` it is -44.5%.
For the compound `CC(C)c1onc(C(=O)N2CCN(c3ccc(F)cc3)CC2)c1[N+](=O)[O-]`, the “hERG current change (%, negative = inhibition) at 10uM” value is reported as -19.9%.
Under `O=C(Nc1ccnn1C1CCN(C2CCC2)CC1)c1ccccc1Cl` stands -63.6%; under `CCN(c1ccccc1)S(=O)(=O)c1ccc(Cl)c(C(=O)OCC(=O)c2[nH]c(C)c(C(C)=O)c2C)c1`, -22.6%.
Under `COc1ccccc1NC(=O)c1ccccc1NS(C)(=O)=O` stands -1.12%; under `COc1ccc(CNC(=O)CN(Cc2ccc(F)cc2)C(=O)c2csnn2)cc1`, -70.4%; under `C/C(=N/NC(=O)CN1CCN(Cc2ccccc2Cl)CC1)c1ccco1`, -25.4%.
Under `CCCCn1c(SCC(=O)N2CCOCC2)nc2ccccc2c1=O` stands -68.4%; under `CCN1CCN(S(=O)(=O)Cc2ccccc2)CC1`, 8.52%.
On to `Cc1c(C(=O)N2CCC(Cc3ccccc3)CC2)cccc1[N+](=O)[O-]`, for which the “hERG current change (%, negative = inhibition) at 10uM” value is given as -34.3%.
With `COc1ccc(CCC(C)N(C)Cc2ccccc2)cc1` (centres unmarked), the “hERG current change (%, negative = inhibition) at 10uM” value is -34.8%.
With `Cc1cccn2c(CNCC3OCCc4ccccc43)c(C(=O)N3CCCCC3)nc12` (centres unmarked), the “hERG current change (%, negative = inhibition) at 10uM” value is on record as -19.5%.
The figure for `Cc1cccc(NC(=O)COC(=O)Cc2cccc(C(F)(F)F)c2)c1C` is 22.8%.
Take `CCCC(C)c1nc(C(N)=O)c2[nH]c(=O)n(-c3ccc(OC)c(OC)c3)c2n1` (centres unmarked): the “hERG current change (%, negative = inhibition) at 10uM” value is reported as 12.6%.
In the case of `CCOc1ccc(S(=O)(=O)NCCC(=O)N(C)Cc2cccs2)cc1`, the “hERG current change (%, negative = inhibition) at 10uM” value is recorded as -20.9%.
Under `COc1ccc2c(c1)CCCN2C(N)=Nc1ccc(Cl)cc1` stands -63.7%.
Under `COc1ccc(S(=O)(=O)NCc2ccccc2)cc1Br` stands 6.25%.
As to `COc1c(Cl)cc(C(=O)Nc2ccccc2-c2ccccc2)cc1Cl`, the “hERG current change (%, negative = inhibition) at 10uM” value was 0.345%.
As for `COc1ccc(C(CCNCc2ccc(OC(C)C)cc2)c2ccccc2OC)cc1` (centres unmarked), the “hERG current change (%, negative = inhibition) at 10uM” value is listed as -76%.
The figure for `COc1ccc(Cl)cc1NC(=O)CN1CCC(n2nnc3ccccc32)CC1` is -10.4%.
The figure for `COc1cccc(C(=O)Nc2cccc(NC(C)=O)c2)c1` is -8.39%.
On to `CS(=O)(=O)c1cccc(-c2nnc(NC(=O)CCS(=O)(=O)c3ccccc3)o2)c1`, for which the “hERG current change (%, negative = inhibition) at 10uM” value was 3.82%.
The figure for `CN(C)CCNC(=O)c1cc(Br)ccc1Cl` is 3.14%; for `O=C(CCCc1c[nH]c2ccccc12)N[C@@H](Cc1c[nH]c2ccccc12)C(=O)O` it is 18.9%; for `CCn1cc(CNCc2cn(-c3ccccc3C)nc2-c2ccc(OC)c(F)c2)cn1` it is -22%.
Turning to `O=C(c1cccc(C(=O)N2CCN(c3ccccc3)CC2)c1)N1CCN(c2ccccc2)CC1`, the “hERG current change (%, negative = inhibition) at 10uM” value is -41.7%.
As to `Cc1nc2c(C)cccn2c(=O)c1NC(=O)c1ccc(Br)o1`, the “hERG current change (%, negative = inhibition) at 10uM” value is listed as 5.14%.
Turning to `Nc1[nH]n2c(=O)c3c(nc2c1N=Nc1ccc(Cl)cc1)CCCC3`, the “hERG current change (%, negative = inhibition) at 10uM” value is given as -8.56%.
On to `Cl.O=C(CN1CCOCC1)c1ccc(Br)cc1`, for which the “hERG current change (%, negative = inhibition) at 10uM” value is reported as 18%.
Consider `CN(C)CCCN(C(=O)c1cccs1)c1nc(-c2ccccc2)cs1`, for which the “hERG current change (%, negative = inhibition) at 10uM” value is recorded as -72.8%.
On to `O=C(NCCCn1ccnc1)/C(=C\c1ccc(Br)cc1)NC(=O)c1ccccc1`, for which the “hERG current change (%, negative = inhibition) at 10uM” value was -75.8%.
Under `COc1ccc(NC(=O)CC2SC(=N)N(c3ccccc3)C2=O)c(OC)c1` (centres unmarked) stands 29.4%.
`CC(C)(C)c1ccc2c(c1)OC(C(=O)N/N=C/c1ccc([N+](=O)[O-])o1)CO2` (centres unmarked): the “hERG current change (%, negative = inhibition) at 10uM” value was found to be -39.2%.
